Reference: paper PMC12820563, “FoxP3 forms a head-to-head dimer in vivo and stabilizes its multimerization on adjacent microsatellites”
The full ranking holds about 16,000 sequences; the median of “rpm ratio (pull-down/input)” is about 0.94, and the highest 2% start at about 1.7. Shown is part of a subset that was picked to be rich in the highest values.

The sequences below were run against T1, MBP-FoxP1dN (Mus musculus, UniProt P58462 326-579) (assay: PD-seq (MBP pull-down with sequencing); 20 mM Tris-HCl pH 7.5, 100 mM NaCl, 1.5 mM MgCl2, 0.4 uM protein, 0.1 uM dsDNA library, 30 min, room temperature, amylose pull-down; high values mean tight binding). Conditions: protein: recombinant; tags: His6-MBP; chain copies: 2; dsDNA, one strand shown.
T1 sequence: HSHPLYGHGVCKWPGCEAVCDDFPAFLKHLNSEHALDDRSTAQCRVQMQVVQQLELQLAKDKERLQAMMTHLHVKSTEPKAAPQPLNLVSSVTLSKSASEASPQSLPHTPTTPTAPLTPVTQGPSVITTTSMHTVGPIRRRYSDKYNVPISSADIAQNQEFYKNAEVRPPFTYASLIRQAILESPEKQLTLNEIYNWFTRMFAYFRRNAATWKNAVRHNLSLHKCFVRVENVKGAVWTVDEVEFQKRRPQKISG
Summary of the method: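 Mouse FoxP3 or FoxP1 fragment lacking the N-terminus, His6-MBP-tagged and expressed in E. coli, was incubated at 0.4 µM with 0.1 µM Klenow-filled degenerate double-stranded DNA library for 30 min at room temperature in Tris pH 7.5 buffer with NaCl and MgCl2. Complexes captured on amylose resin were washed three times and their DNA sequenced on Illumina. Binding is reads-per-million enrichment of pull-down over input, replicates pooled.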

Sequence | binding signal
GATGATTGTTCTCCCAGCTGATGAATTACAAATATCGAGTAAACAAATTTTCCTAATCTTTCTGTTCAAGCGCCATCTAC | 2.21 RPM ratio (pull-down/input)
GATGATTGTTCTCCCAGCTGATGAATTTTAAATTTCGAGTAAACAAATTTTCCTAATCTTTCTGTTCAAGCGCCATCTAC | 0.924 RPM ratio (pull-down/input)
GATGATTGTTCTCCCAGCTGATGAATTTATTATCTCGAGTAAACAAATTTTCCTAATCTTTCTGTTCAAGCGCCATCTAC | 1.41 RPM ratio (pull-down/input)
GATGATTGTTCTCCCAGCTGATGAATTCAGATATTCGAGTAAACAAATTTTCCTAATCTTTCTGTTCAAGCGCCATCTAC | 1.01 RPM ratio (pull-down/input)
GATGATTGTTCTCCCAGCTGATGAATTGGCGCTATCGAGTAAACAAATTTTCCTAATCTTTCTGTTCAAGCGCCATCTAC | 0.954 RPM ratio (pull-down/input)
GATGATTGTTCTCCCAGCTGATGAATTATGACCTTCGAGTAAACAAATTTTCCTAATCTTTCTGTTCAAGCGCCATCTAC | 0.925 RPM ratio (pull-down/input)
GATGATTGTTCTCCCAGCTGATGAATTAACATAATCGAGTAAACAAATTTTCCTAATCTTTCTGTTCAAGCGCCATCTAC | 1.45 RPM ratio (pull-down/input)
GATGATTGTTCTCCCAGCTGATGAATTGTCCACATCGAGTAAACAAATTTTCCTAATCTTTCTGTTCAAGCGCCATCTAC | 1.33 RPM ratio (pull-down/input)
GATGATTGTTCTCCCAGCTGATGAATTTTTTGATTCGAGTAAACAAATTTTCCTAATCTTTCTGTTCAAGCGCCATCTAC | 1.02 RPM ratio (pull-down/input)
GATGATTGTTCTCCCAGCTGATGAATTTCTGTCCTCGAGTAAACAAATTTTCCTAATCTTTCTGTTCAAGCGCCATCTAC | 0.915 RPM ratio (pull-down/input)
GATGATTGTTCTCCCAGCTGATGAATTGTTATATTCGAGTAAACAAATTTTCCTAATCTTTCTGTTCAAGCGCCATCTAC | 1.57 RPM ratio (pull-down/input)
GATGATTGTTCTCCCAGCTGATGAATTCTCCCTCTCGAGTAAACAAATTTTCCTAATCTTTCTGTTCAAGCGCCATCTAC | 0.869 RPM ratio (pull-down/input)
GATGATTGTTCTCCCAGCTGATGAATTCTGTTTTTCGAGTAAACAAATTTTCCTAATCTTTCTGTTCAAGCGCCATCTAC | 1.99 RPM ratio (pull-down/input)
GATGATTGTTCTCCCAGCTGATGAATTTGTACCATCGAGTAAACAAATTTTCCTAATCTTTCTGTTCAAGCGCCATCTAC | 1.17 RPM ratio (pull-down/input)
GATGATTGTTCTCCCAGCTGATGAATTCCTGATGTCGAGTAAACAAATTTTCCTAATCTTTCTGTTCAAGCGCCATCTAC | 1.08 RPM ratio (pull-down/input)
GATGATTGTTCTCCCAGCTGATGAATTCGTCTACTCGAGTAAACAAATTTTCCTAATCTTTCTGTTCAAGCGCCATCTAC | 0.938 RPM ratio (pull-down/input)
GATGATTGTTCTCCCAGCTGATGAATTTTGCTTATCGAGTAAACAAATTTTCCTAATCTTTCTGTTCAAGCGCCATCTAC | 2.09 RPM ratio (pull-down/input)
GATGATTGTTCTCCCAGCTGATGAATTCCTGAACTCGAGTAAACAAATTTTCCTAATCTTTCTGTTCAAGCGCCATCTAC | 0.79 RPM ratio (pull-down/input)
GATGATTGTTCTCCCAGCTGATGAATTAACGAGCTCGAGTAAACAAATTTTCCTAATCTTTCTGTTCAAGCGCCATCTAC | 0.81 RPM ratio (pull-down/input)
GATGATTGTTCTCCCAGCTGATGAATTTCTGTCATCGAGTAAACAAATTTTCCTAATCTTTCTGTTCAAGCGCCATCTAC | 1.15 RPM ratio (pull-down/input)
GATGATTGTTCTCCCAGCTGATGAATTCCATAAGTCGAGTAAACAAATTTTCCTAATCTTTCTGTTCAAGCGCCATCTAC | 0.896 RPM ratio (pull-down/input)
GATGATTGTTCTCCCAGCTGATGAATTTATTGGCTCGAGTAAACAAATTTTCCTAATCTTTCTGTTCAAGCGCCATCTAC | 1.09 RPM ratio (pull-down/input)
GATGATTGTTCTCCCAGCTGATGAATTGCCAGTCTCGAGTAAACAAATTTTCCTAATCTTTCTGTTCAAGCGCCATCTAC | 0.829 RPM ratio (pull-down/input)
GATGATTGTTCTCCCAGCTGATGAATTCGTCCCCTCGAGTAAACAAATTTTCCTAATCTTTCTGTTCAAGCGCCATCTAC | 0.772 RPM ratio (pull-down/input)

Sequence | binding signal
GATGATTGTTCTCCCAGCTGATGAATTGTACACATCGAGTAAACAAATTTTCCTAATCTTTCTGTTCAAGCGCCATCTAC | 2.11 RPM ratio (pull-down/input)
GATGATTGTTCTCCCAGCTGATGAATTGTATATCTCGAGTAAACAAATTTTCCTAATCTTTCTGTTCAAGCGCCATCTAC | 1.36 RPM ratio (pull-down/input)
GATGATTGTTCTCCCAGCTGATGAATTTTCTAATTCGAGTAAACAAATTTTCCTAATCTTTCTGTTCAAGCGCCATCTAC | 1.05 RPM ratio (pull-down/input)
GATGATTGTTCTCCCAGCTGATGAATTGTTATTCTCGAGTAAACAAATTTTCCTAATCTTTCTGTTCAAGCGCCATCTAC | 2.03 RPM ratio (pull-down/input)
GATGATTGTTCTCCCAGCTGATGAATTTTTTGGTTCGAGTAAACAAATTTTCCTAATCTTTCTGTTCAAGCGCCATCTAC | 1.01 RPM ratio (pull-down/input)
GATGATTGTTCTCCCAGCTGATGAATTAGCTTACTCGAGTAAACAAATTTTCCTAATCTTTCTGTTCAAGCGCCATCTAC | 0.938 RPM ratio (pull-down/input)
GATGATTGTTCTCCCAGCTGATGAATTTGGTGTGTCGAGTAAACAAATTTTCCTAATCTTTCTGTTCAAGCGCCATCTAC | 1 RPM ratio (pull-down/input)
GATGATTGTTCTCCCAGCTGATGAATTAGACGCGTCGAGTAAACAAATTTTCCTAATCTTTCTGTTCAAGCGCCATCTAC | 0.99 RPM ratio (pull-down/input)
GATGATTGTTCTCCCAGCTGATGAATTCTGTTTCTCGAGTAAACAAATTTTCCTAATCTTTCTGTTCAAGCGCCATCTAC | 1.14 RPM ratio (pull-down/input)
GATGATTGTTCTCCCAGCTGATGAATTATTTTATTCGAGTAAACAAATTTTCCTAATCTTTCTGTTCAAGCGCCATCTAC | 1.22 RPM ratio (pull-down/input)
GATGATTGTTCTCCCAGCTGATGAATTTATTATATCGAGTAAACAAATTTTCCTAATCTTTCTGTTCAAGCGCCATCTAC | 1.22 RPM ratio (pull-down/input)
GATGATTGTTCTCCCAGCTGATGAATTTCTGCAATCGAGTAAACAAATTTTCCTAATCTTTCTGTTCAAGCGCCATCTAC | 1.1 RPM ratio (pull-down/input)
GATGATTGTTCTCCCAGCTGATGAATTGTGTGTGTCGAGTAAACAAATTTTCCTAATCTTTCTGTTCAAGCGCCATCTAC | 1.52 RPM ratio (pull-down/input)
GATGATTGTTCTCCCAGCTGATGAATTGCAGTTGTCGAGTAAACAAATTTTCCTAATCTTTCTGTTCAAGCGCCATCTAC | 1.34 RPM ratio (pull-down/input)
GATGATTGTTCTCCCAGCTGATGAATTTTTCGGATCGAGTAAACAAATTTTCCTAATCTTTCTGTTCAAGCGCCATCTAC | 0.904 RPM ratio (pull-down/input)
GATGATTGTTCTCCCAGCTGATGAATTTATATTATCGAGTAAACAAATTTTCCTAATCTTTCTGTTCAAGCGCCATCTAC | 2.04 RPM ratio (pull-down/input)
GATGATTGTTCTCCCAGCTGATGAATTCCTCTGATCGAGTAAACAAATTTTCCTAATCTTTCTGTTCAAGCGCCATCTAC | 0.844 RPM ratio (pull-down/input)
GATGATTGTTCTCCCAGCTGATGAATTCTTATGTTCGAGTAAACAAATTTTCCTAATCTTTCTGTTCAAGCGCCATCTAC | 1.21 RPM ratio (pull-down/input)
GATGATTGTTCTCCCAGCTGATGAATTATGTTCATCGAGTAAACAAATTTTCCTAATCTTTCTGTTCAAGCGCCATCTAC | 1.04 RPM ratio (pull-down/input)
GATGATTGTTCTCCCAGCTGATGAATTGTTGACGTCGAGTAAACAAATTTTCCTAATCTTTCTGTTCAAGCGCCATCTAC | 2.22 RPM ratio (pull-down/input)
GATGATTGTTCTCCCAGCTGATGAATTTATTTAGTCGAGTAAACAAATTTTCCTAATCTTTCTGTTCAAGCGCCATCTAC | 1.76 RPM ratio (pull-down/input)
GATGATTGTTCTCCCAGCTGATGAATTTGTTTCTTCGAGTAAACAAATTTTCCTAATCTTTCTGTTCAAGCGCCATCTAC | 1.7 RPM ratio (pull-down/input)
GATGATTGTTCTCCCAGCTGATGAATTCTTTAAGTCGAGTAAACAAATTTTCCTAATCTTTCTGTTCAAGCGCCATCTAC | 0.837 RPM ratio (pull-down/input)
